Measurements taken from PubChem BioAssay (Tox21).
Results filed as inconclusive are left out. Calls of active or inactive are those of the source. Calls follow the shape of the dose curve; as a rule, active = well fitted curve in the direction sought with a large enough effect in the repeat runs; inconclusive = weak or mixed curves; inactive = no such curve, though single readings can be large; an effect the other way counts as inactive or inconclusive.

Tests used:
[1] = biological target: Nuclear receptor subfamily 1 group I member 2 (Homo sapiens) (UniProt O75469); test: Human pregnane X receptor (PXR) small molecule agonists, qHTS assay (AID 1346982); also: nearly all actives have a fitted effect of over 35% in size
Method in brief: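 Agonist mode: luminescence from ONE-Glo after 24 h compound exposure at 37C in HepG2 cells carrying hPXR-responsive CYP3A4 luciferase, plated in charcoal-stripped serum medium 5 h beforehand.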

[2] = biological target: Cytochrome P450 2D6 (Homo sapiens) (UniProt P10635); test: Cytochrome P450 Family 2 Subfamily D Member 6 (CYP2D6) small molecule antagonists: luciferase reporter qHTS assay (AID 1671196); also: nearly all actives have a fitted effect of over 50% in size; as to activity change, negative = inhibition: series mostly up to about 120 µM
Method in brief: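 CYP2D6 activity was followed as luminescence from its luciferin product after a 1 h NADPH-driven reaction at room temperature. Enzyme-substrate mix and compound were pre-incubated for 10 min, and the signal was read 20 min after adding detection reagent.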

[3] = biological target: Cytochrome P450 2C19 (Homo sapiens) (UniProt P33261); test: Cytochrome P450 Family 2 Subfamily C Member 19 (CYP2C19) small molecule antagonists: luciferase reporter qHTS assay (AID 1671197); also: nearly all actives have a fitted effect of over 65% in size; as to activity change, negative = inhibition: series mostly up to about 120 µM
Method in brief: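 P450-Glo CYP2C19 system: enzyme-substrate mix with compound 10 min at room temperature, then NADPH regeneration solution, 1 h at 37C. Proluciferin-to-luciferin conversion detected by luminescence after 20 min with detection reagent; ketoconazole as positive control.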

[4] = biological target: Cytochrome P450 2C9 (Homo sapiens) (UniProt P11712); test: Cytochrome P450 Family 2 Subfamily C Member 9 (CYP2C9) small molecule antagonists: luciferase reporter qHTS assay (AID 1671198); also: nearly all actives have a fitted effect of over 50% in size; as to activity change, negative = inhibition: series mostly up to about 120 µM
Method in brief: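 CYP2C9 activity was measured with a P450-Glo proluciferin substrate. Enzyme–substrate mix was held with compound for 10 min at room temperature, then NADPH regeneration solution was added for 1 h at 37C. Luciferin product was read as luminescence.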

[5] = biological target: Cytochrome P450 1A2 (Homo sapiens) (UniProt P05177); test: Cytochrome P450 Family 1 Subfamily A Member 2 (CYP1A2) small molecule antagonists: luciferase reporter qHTS assay (AID 1671199); also: nearly all actives have a fitted effect of over 50% in size; as to activity change, negative = inhibition: series mostly up to about 120 µM
Method in brief: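 Luminescence from luciferin formed by CYP1A2 from a proluciferin substrate, read 20 min after detection reagent. Compound was pre-incubated 10 min with enzyme-substrate, and reaction started with NADPH regeneration solution for 1 h at room temperature; furafylline control.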

[6] = biological target: Voltage-gated inwardly rectifying potassium channel KCNH2 (Homo sapiens) (UniProt Q12809); test: Human Ether-a-go-go-Related Gene (hERG) channel small molecule antagonists: fluorescence cell-based qHTS assay (AID 1671200); also: nearly all actives have a fitted effect of over 50% in size;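 as to activity change, negative = inhibition: hERG-expressing U2OS cells given a thallium stimulus after FluxOR II dye loading; series mostly up to about 77 µM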
Method in brief: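 Measured: Tl+ flux via fluorescence (480/540 nm) in hERG-expressing U2OS cells after 1 h dye loading at room temperature.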

[7] = biological target: Cytochrome P450 3A4 (Homo sapiens) (UniProt P08684); test: Cytochrome P450 Family 3 Subfamily A Member 4 (CYP3A4) small molecule antagonists: luciferase reporter qHTS assay (AID 1671201); also: nearly all actives have a fitted effect of over 50% in size; as to activity change, negative = inhibition: series mostly up to about 120 µM
Method in brief: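 Setup: enzyme-substrate mix, compound pin transfer, 10 min RT. Reaction: NADPH regeneration solution, 1 h RT. Readout: detection reagent stops turnover, luminescence measured after 20 min, expressed in relative luminescence units.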
% is scaled to controls: 0 for no effect and ±100 for the full control effect; potency is read from the fitted curve at half-maximal effect.

Chain of Cytochrome P450 2C19 (Homo sapiens) (P33261 whole entry, looked up): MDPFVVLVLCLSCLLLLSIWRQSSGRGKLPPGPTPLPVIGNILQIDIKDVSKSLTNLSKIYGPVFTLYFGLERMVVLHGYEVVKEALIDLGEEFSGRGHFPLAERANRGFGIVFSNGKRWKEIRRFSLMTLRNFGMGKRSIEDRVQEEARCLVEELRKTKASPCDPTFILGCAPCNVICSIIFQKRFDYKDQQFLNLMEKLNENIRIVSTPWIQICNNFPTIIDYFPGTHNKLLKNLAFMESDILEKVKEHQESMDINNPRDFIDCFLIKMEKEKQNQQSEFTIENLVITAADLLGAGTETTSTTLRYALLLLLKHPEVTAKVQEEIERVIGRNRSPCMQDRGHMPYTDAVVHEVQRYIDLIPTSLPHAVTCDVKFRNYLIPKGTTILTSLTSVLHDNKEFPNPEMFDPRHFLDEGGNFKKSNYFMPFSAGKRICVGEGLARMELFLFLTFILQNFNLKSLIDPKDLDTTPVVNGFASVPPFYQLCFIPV
Chain of Cytochrome P450 2C9 (Homo sapiens) (P11712 whole entry, looked up): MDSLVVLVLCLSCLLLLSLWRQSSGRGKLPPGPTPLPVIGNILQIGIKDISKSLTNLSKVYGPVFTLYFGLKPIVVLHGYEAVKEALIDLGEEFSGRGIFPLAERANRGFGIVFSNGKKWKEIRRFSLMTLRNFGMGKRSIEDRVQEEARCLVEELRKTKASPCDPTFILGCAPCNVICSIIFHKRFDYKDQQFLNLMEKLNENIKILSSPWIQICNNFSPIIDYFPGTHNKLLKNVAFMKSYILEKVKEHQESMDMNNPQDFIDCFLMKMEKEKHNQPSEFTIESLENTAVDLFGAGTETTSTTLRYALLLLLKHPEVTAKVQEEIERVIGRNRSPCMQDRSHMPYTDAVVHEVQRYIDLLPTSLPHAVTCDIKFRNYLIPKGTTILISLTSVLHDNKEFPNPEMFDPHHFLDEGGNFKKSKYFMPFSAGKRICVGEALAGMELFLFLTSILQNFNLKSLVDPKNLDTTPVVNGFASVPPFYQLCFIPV
Chain of Cytochrome P450 1A2 (Homo sapiens) (P05177 whole entry, looked up): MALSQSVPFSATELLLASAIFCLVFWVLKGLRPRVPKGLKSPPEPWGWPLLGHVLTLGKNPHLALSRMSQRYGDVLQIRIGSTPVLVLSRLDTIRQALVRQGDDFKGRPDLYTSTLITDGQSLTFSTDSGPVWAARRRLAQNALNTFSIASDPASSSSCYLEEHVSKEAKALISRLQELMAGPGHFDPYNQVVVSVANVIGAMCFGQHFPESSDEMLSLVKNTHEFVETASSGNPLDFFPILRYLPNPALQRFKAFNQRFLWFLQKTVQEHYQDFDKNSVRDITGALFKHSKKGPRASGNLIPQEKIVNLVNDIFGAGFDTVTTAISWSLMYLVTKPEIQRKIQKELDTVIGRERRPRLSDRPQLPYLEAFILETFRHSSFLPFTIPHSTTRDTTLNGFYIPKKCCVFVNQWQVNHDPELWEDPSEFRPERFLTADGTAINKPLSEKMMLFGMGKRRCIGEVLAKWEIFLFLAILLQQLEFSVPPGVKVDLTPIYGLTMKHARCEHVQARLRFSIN
Chain of Nuclear receptor subfamily 1 group I member 2 (Homo sapiens) (O75469 whole entry, looked up): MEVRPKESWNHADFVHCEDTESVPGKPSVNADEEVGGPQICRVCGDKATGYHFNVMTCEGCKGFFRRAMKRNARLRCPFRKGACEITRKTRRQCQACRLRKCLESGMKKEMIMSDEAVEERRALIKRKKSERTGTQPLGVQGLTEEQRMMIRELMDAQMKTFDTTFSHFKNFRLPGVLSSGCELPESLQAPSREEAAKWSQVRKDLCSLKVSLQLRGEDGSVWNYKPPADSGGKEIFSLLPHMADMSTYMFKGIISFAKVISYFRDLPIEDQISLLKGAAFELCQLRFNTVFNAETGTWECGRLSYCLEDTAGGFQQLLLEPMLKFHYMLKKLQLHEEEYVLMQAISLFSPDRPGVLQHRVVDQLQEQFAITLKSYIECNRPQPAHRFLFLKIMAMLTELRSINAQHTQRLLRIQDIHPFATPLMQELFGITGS
Chain of Cytochrome P450 3A4 (Homo sapiens) (P08684 whole entry, looked up): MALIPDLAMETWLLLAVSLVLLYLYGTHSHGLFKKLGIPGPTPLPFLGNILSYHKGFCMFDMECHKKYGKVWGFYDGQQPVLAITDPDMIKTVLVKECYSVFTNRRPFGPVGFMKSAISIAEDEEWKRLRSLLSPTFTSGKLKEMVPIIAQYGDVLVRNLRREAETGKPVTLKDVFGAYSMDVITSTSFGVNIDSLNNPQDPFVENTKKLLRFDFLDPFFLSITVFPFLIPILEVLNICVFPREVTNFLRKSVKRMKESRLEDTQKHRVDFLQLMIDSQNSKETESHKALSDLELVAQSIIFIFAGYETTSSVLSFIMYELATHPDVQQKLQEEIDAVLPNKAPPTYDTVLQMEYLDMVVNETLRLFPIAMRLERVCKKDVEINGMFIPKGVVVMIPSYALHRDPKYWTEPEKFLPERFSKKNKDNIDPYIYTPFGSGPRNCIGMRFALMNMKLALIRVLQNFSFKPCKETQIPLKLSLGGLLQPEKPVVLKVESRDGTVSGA
Chain of Cytochrome P450 2D6 (Homo sapiens) (P10635 whole entry, looked up): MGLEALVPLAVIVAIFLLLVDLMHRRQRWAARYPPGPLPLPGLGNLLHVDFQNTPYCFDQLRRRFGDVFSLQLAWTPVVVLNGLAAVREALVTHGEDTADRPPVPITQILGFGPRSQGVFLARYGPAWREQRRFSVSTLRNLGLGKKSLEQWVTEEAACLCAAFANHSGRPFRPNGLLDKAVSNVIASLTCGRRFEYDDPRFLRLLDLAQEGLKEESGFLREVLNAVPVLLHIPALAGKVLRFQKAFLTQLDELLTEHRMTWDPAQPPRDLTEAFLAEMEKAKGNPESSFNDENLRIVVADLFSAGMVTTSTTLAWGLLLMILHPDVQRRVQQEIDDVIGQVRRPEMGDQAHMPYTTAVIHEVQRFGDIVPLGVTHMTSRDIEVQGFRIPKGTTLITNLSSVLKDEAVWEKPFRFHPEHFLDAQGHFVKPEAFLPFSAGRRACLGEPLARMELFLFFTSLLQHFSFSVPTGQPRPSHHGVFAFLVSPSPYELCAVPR
Chain of Voltage-gated inwardly rectifying potassium channel KCNH2 (Homo sapiens) (Q12809 whole entry, looked up): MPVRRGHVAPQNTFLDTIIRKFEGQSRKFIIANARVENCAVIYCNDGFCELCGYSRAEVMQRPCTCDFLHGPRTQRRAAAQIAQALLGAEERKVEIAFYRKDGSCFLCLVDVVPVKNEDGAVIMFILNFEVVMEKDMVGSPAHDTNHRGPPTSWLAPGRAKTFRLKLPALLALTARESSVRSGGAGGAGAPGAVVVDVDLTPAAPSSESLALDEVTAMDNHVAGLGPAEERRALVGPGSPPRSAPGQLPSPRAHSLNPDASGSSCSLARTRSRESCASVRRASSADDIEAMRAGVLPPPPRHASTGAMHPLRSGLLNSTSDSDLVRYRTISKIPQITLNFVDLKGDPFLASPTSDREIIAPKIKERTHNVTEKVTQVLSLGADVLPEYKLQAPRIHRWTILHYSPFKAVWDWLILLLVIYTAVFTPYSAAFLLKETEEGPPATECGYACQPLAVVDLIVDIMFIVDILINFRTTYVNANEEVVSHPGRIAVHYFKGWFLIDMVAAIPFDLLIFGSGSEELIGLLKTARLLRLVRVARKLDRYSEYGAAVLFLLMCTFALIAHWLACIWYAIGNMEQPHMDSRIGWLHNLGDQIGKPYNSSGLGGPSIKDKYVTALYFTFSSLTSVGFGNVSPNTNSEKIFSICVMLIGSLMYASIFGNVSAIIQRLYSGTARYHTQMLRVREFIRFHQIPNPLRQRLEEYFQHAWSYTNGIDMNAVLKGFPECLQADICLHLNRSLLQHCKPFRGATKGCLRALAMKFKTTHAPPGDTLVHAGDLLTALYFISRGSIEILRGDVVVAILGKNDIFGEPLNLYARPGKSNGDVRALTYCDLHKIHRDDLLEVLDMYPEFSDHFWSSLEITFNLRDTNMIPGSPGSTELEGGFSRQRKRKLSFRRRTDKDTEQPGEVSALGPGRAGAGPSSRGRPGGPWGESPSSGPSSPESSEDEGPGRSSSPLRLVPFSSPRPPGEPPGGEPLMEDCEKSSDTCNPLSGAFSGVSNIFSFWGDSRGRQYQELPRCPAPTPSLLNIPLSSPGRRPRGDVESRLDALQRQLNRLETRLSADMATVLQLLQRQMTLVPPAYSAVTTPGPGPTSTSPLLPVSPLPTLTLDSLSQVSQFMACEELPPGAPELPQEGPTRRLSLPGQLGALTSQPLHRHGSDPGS

C=C(C)CCO
inactive: Potency [1] | Potency [2] | Potency [3] | Potency [4] | Potency [5] | Potency [6] | Potency [7]

C/C=C/C(=O)C1=C(C)C=CCC1(C)C
inactive: Potency [1] | Potency [2] | Potency [3] | Potency [4] | Potency [5] | Potency [6] | Potency [7]

Cc1ccc(C=O)cc1
inactive: Potency [1] | Potency [2] | Potency [3] | Potency [4] | Potency [5] | Potency [6] | Potency [7]

CCCCC/C=C\C=C\C(=O)OCC
active: Potency [1] 63.7 µM | Potency [2] 46.7 µM | Potency [3] 23.4 µM | Potency [4] 13.2 µM | Potency [5] 37.1 µM | Potency [7] 16.6 µM

Cc1c[nH]c(=O)[nH]c1=O
inactive: Potency [1] | Potency [2] | Potency [3] | Potency [4] | Potency [6] | Potency [7]

O[Si](c1ccccc1)(c1ccccc1)c1ccccc1
active: Potency [1] 27.3 µM | Potency [3] 0.502 µM | Potency [4] 0.564 µM
inactive: Potency [2] | Potency [5] | Potency [7]

CCc1c(C)cc(N)c(CC)c1N
inactive: Potency [6]
active: Potency [1] 24.3 µM | Potency [2] 4.48 µM | Potency [3] 14.2 µM | Potency [4] 28.3 µM | Potency [5] 20 µM | Potency [7] 15.9 µM

CCOC(=O)[C@H](C)O
inactive: Potency [1] | Potency [2] | Potency [3] | Potency [4] | Potency [5] | Potency [6] | Potency [7]

CN(C[C@@H](CC[N+]12CCC(C3CCCCC3)(CC1)CC2)c1ccc(Cl)c(Cl)c1)C(=O)c1cc(C(F)(F)F)cc(C(F)(F)F)c1
active: Potency [2] 15.9 µM | Potency [3] 5.64 µM | Potency [4] 39.9 µM | Potency [5] 71 µM | Potency [7] 2.24 µM
inactive: Potency [1] | Potency [6]

CC(Cc1ccc(O)c(O)c1)C(C)Cc1ccc(O)c(O)c1 (stereo not drawn)
inactive: Potency [2] | Potency [5]
active: Potency [1] 21.7 µM | Potency [3] 35.6 µM | Potency [4] 12.6 µM | Potency [7] 35.6 µM

C=CC(=O)OCC(Br)CBr (stereo not drawn)
inactive: Potency [1] | Potency [2] | Potency [3] | Potency [4] | Potency [5] | Potency [6] | Potency [7]

CCOC(=O)[C@H](O)[C@@H](O)C(=O)OCC
inactive: Potency [1] | Potency [2] | Potency [3] | Potency [4] | Potency [6] | Potency [7]

[Cl][Sc]([Cl])[Cl]
inactive: Potency [1] | Potency [2] | Potency [3] | Potency [4] | Potency [5] | Potency [6] | Potency [7]

c1ccc(-c2ccccc2-c2ccccc2)cc1
inactive: Potency [2] | Potency [7]
active: Potency [1] 61.1 µM | Potency [3] 20 µM | Potency [4] 22.4 µM | Potency [5] 3.17 µM

CCOc1ccc([N+](=O)[O-])cc1
active: Potency [2] 80.9 µM | Potency [3] 8.09 µM | Potency [4] 16.1 µM | Potency [5] 32.2 µM | Potency [7] 72.1 µM
inactive: Potency [1] | Potency [6]

O=C1CCC(=O)N1
inactive: Potency [1] | Potency [2] | Potency [3] | Potency [4] | Potency [5] | Potency [6] | Potency [7]

O=[N+]([O-])c1ccc(CO)cc1
inactive: Potency [1] | Potency [2] | Potency [3] | Potency [4] | Potency [6] | Potency [7]

CCCC(C)C=O (stereo not drawn)
inactive: Potency [1] | Potency [2] | Potency [3] | Potency [4] | Potency [5] | Potency [6] | Potency [7]

O=C1OC(O)C(C(Cl)Cl)=C1Cl (stereo not drawn)
inactive: Potency [2] | Potency [3] | Potency [4] | Potency [5] | Potency [6] | Potency [7]
active: Potency [1] 22.4 µM

CC(C)(c1ccc(Oc2ccc(N)cc2)cc1)c1ccc(Oc2ccc(N)cc2)cc1
inactive: Potency [2] | Potency [5] | Potency [6]
active: Potency [1] 61.1 µM | Potency [3] 7.96 µM | Potency [4] 2.52 µM | Potency [7] 2.52 µM

CCOC=C(C(=O)OCC)C(=O)OCC
inactive: Potency [1] | Potency [2] | Potency [3] | Potency [4] | Potency [5] | Potency [6] | Potency [7]

CCCCCCCCCCCCS(=O)(=O)Cl
inactive: activation [1] 2.36% [at 19 µM] | activity change, negative = inhibition [2] -14.2% [at 23.6 µM] | activity change, negative = inhibition [3] -3.93% [at 23.6 µM] | activity change, negative = inhibition [4] -14.1% [at 23.6 µM] | activity change, negative = inhibition [5] 5.89% [at 23.6 µM] | activity change, negative = inhibition [6] 1.06% [at 15.8 µM] | activity change, negative = inhibition [7] -1.36% [at 23.6 µM]

O=C1C=CC(=O)N1c1cccc(N2C(=O)C=CC2=O)c1
active: Potency [2] 71 µM | Potency [3] 7.1 µM | Potency [4] 6.33 µM | Potency [5] 15.9 µM
inactive: Potency [1] | Potency [7]

CC1(C)[C@H](C(=O)OCc2cccc(Oc3ccccc3)c2)[C@@H]1C=C(Cl)Cl
inactive: Potency [1] | Potency [2] | Potency [3] | Potency [4] | Potency [5] | Potency [6] | Potency [7]

C=Cc1ccncc1
inactive: Potency [1] | Potency [2] | Potency [3] | Potency [4] | Potency [6] | Potency [7]

CN[C@H]1CC[C@@H](c2ccc(Cl)c(Cl)c2)c2ccc(S(N)(=O)=O)cc21
active: Potency [2] 1.42 µM | Potency [3] 50.2 µM | Potency [4] 39.9 µM | Potency [6] 9.77 µM | Potency [7] 28.3 µM
inactive: Potency [1] | Potency [5]
